This is an account of results in PubChem BioAssay AID1259313 (Sanford-Burnham Center for Chemical Genomics, 2017).

About 8,500 (2.5%) of roughly 340,000 compounds were called active. The sample as a whole holds a higher share of actives than the screen did. Unmarked numbers belong to inactive results.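 The calls were made as follows: active = melting temperature shift of at least 10% of the positive control shift, at one fixed dose; inactive = the rest.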

For the assay, the system named is Glutamate receptor ionotropic, NMDA 3A (GRIN3A) ligand-binding domain. The assay can be described thus: binders of NR3A ligand-binding domain, primary screen, biophysical, differential scanning fluorimetry, uHTS (AID 1259313). The following applies: NR3A LBD differential scanning fluorimetry, at 25 µM, stronger effect = higher value, 0% = protein alone, 100% = glycine-bound protein. Background: DSF heats the sample and reads unfolding from a dye or from intrinsic fluorescence.
With `C=CCNC(=O)C1CC2c3ccccc3C1c1ccccc12` (stereo not given), the Tm shift relative to glycine control was 1.25%.

As to `CCCN(CCC)C(=S)Nc1cc(C(=O)OC)ccc1C(=O)OC`, the Tm shift relative to glycine control is -5.25%.

Regarding `O=C(Nn1c(SCc2ccc([N+](=O)[O-])cc2)nc2ccccc2c1=O)c1ccc(F)cc1`, the Tm shift relative to glycine control was 14.8% (active).

On to `COc1ccccc1N1CCN(S(=O)(=O)CCNC(=O)c2ccc(OC(C)C)cc2)CC1`, for which the Tm shift relative to glycine control was 0.83%.

Consider `O=C(O)CCCC(=O)Nc1ccccc1-n1ccnc1`, for which the Tm shift relative to glycine control is -2.48%.

With `O=C(Nc1nc2ccc([N+](=O)[O-])cc2s1)c1ccc(S(=O)(=O)N2CCCc3ccccc32)cc1`, the Tm shift relative to glycine control is 18.8% (active).

For the compound `CCN1C(=O)[C@H]2[C@@H](c3ccc(-c4ccc(OC)cc4)cc3)N[C@@](Cc3ccccc3)(C(=O)OC)[C@H]2C1=O`, the Tm shift relative to glycine control was -3.39%.

For the compound `CCOc1ccc2nc(Nc3nc4ccc(NC(C)=O)cc4s3)sc2c1`, the Tm shift relative to glycine control is 25.2% (active).

On to `O=C(CN1C(=O)c2cccnc2Oc2ccc(Cl)cc21)NCCc1ccccc1`, for which the Tm shift relative to glycine control is 0.65%.

As to `CC1CN(c2cc(=O)n(-c3cccc(Br)c3)c(=O)[nH]2)CC(C)O1` (stereo not given), the Tm shift relative to glycine control is 0.6%.

Take `COc1ccc(S(=O)(=O)Nc2ccc(O)c(Sc3nc4ccccc4s3)c2)cc1`: the Tm shift relative to glycine control was 11.6% (active).

As to `CCOC(=O)C1(Cc2cccc(OC)c2)CCCN(S(=O)(=O)c2cccnc2)C1` (stereo not given), the Tm shift relative to glycine control was 0.32%.

`Oc1ccc(/C=N/Nc2ccc(C(F)(F)F)cn2)cc1O`: the Tm shift relative to glycine control is 21.1% (active).

Regarding `COc1cc(OC)c(C(=O)NNC(=O)c2ccccc2-n2cccc2)cc1OC`, the Tm shift relative to glycine control was -0.41%.

Regarding `COc1ccc(S(=O)(=O)N2CCCCC2)cc1NC(=O)c1cc([N+](=O)[O-])ccc1N1CCOCC1`, the Tm shift relative to glycine control is -1.87%.

In the case of `CCOc1ccc(CN2CCN(Cc3ccc(C)o3)CC2CCO)cc1` (stereo not given), the Tm shift relative to glycine control is 1.84%.

As for `CCCCCN(C(=O)CCC(=O)OCC(=O)NC1CCC(C)CC1)c1c(N)n(CCCC)c(=O)[nH]c1=O` (stereo not given), the Tm shift relative to glycine control is -0.6%.

As to `O=C(NCc1ccco1)C(c1ccncc1)N(C(=O)Cn1nnc2ccccc21)c1ccccc1` (stereo not given), the Tm shift relative to glycine control is -1.69%.

As to `O=C(COc1ccccc1F)NNC(=O)c1cc(Br)ccc1Cl`, the Tm shift relative to glycine control is 0.51%.

With `NC(=O)C[C@@H]1NC(=O)CNC(=O)c2cc([N+](=O)[O-])cc(I)c2NCCC(C(N)=O)NC1=O` (stereo not given in full), the Tm shift relative to glycine control was -1.1%.

Take `CCn1c(SCCC(C)C)nnc1-c1c[nH]c2ccccc12`: the Tm shift relative to glycine control is -26.6%.

In the case of `CNC1(c2nnnn2-c2c(C)cccc2C)CCOC(C)(C)C1` (stereo not given), the Tm shift relative to glycine control is 0.08%.

In the case of `CC(Sc1nc2cc(Cl)ccc2s1)C(=O)Nc1ccc2c(c1)OCO2` (stereo not given), the Tm shift relative to glycine control was 17.5% (active).

For `O=C(Nc1nc2ccccc2s1)c1ccc2c(c1)OCO2`, the Tm shift relative to glycine control is 12.1% (active).

For `CC1=CC=CC2=N/C(=N\S(=O)(=O)c3ccc(F)cc3F)c3ccccc3CN12`, the Tm shift relative to glycine control was -0.65%.

Regarding `CN(C)CCCn1c(N)c(C#N)c2nc(C#N)c(C#N)nc21`, the Tm shift relative to glycine control is -3.53%.

Take `COc1cccc(CN(C)CC(O)COC(c2ccccc2)c2ccccc2C)c1` (stereo not given): the Tm shift relative to glycine control is -2.39%.

Consider `CN(NS(=O)(=O)c1cccs1)c1ncc(C(F)(F)F)cc1Cl`, for which the Tm shift relative to glycine control is -0.95%.

On to `Cc1ccc(CSCC(=O)N(C)CC(=O)Nc2cccc(F)c2)cc1`, for which the Tm shift relative to glycine control was -1.41%.

Consider `CCc1ccc(-c2cc(C)no2)cc1S(=O)(=O)NCCc1ccc(S(N)(=O)=O)cc1`, for which the Tm shift relative to glycine control is -4.05%.

Turning to `COc1ccc(F)cc1S(=O)(=O)NCC(c1ccc2c(c1)OCO2)N1CCN(C)CC1` (stereo not given), the Tm shift relative to glycine control was -1.98%.

Consider `NS(=O)(=O)c1cc(C(=O)NCCOc2ccccc2)c(Cl)cc1Cl`, for which the Tm shift relative to glycine control was -0.6%.

Consider `O=C(Nc1ccc(Cl)cc1)N1CCc2[nH]c3ccccc3c2C1`, for which the Tm shift relative to glycine control is 250% (active).

With `Fc1cc(F)c2nc(Nc3nc4c(F)cccc4s3)sc2c1`, the Tm shift relative to glycine control was 17.3% (active).

Consider `Cc1ccc(OCC(=O)N2CCN(C(=O)c3cccnc3)CC2)cc1`, for which the Tm shift relative to glycine control is -1.15%.

For the compound `CCC1SC2=NCCN2C1(O)c1ccc(Cl)cc1` (stereo not given), the Tm shift relative to glycine control is -1.83%.

For the compound `Cn1c(=O)c2c(nc(NCCc3ccccc3)n2Cc2ccccc2)n(C)c1=O`, the Tm shift relative to glycine control was -12.7%.

As to `O=S(=O)(NC1CCCCC1N1CCN(c2ccccc2F)CC1)c1ccccc1` (stereo not given), the Tm shift relative to glycine control is -1.62%.

As for `Cn1c(N)c(C(=O)COC(=O)c2ccc3ccccc3c2)c(=O)n(C)c1=O`, the Tm shift relative to glycine control was -3.76%.

For `CCOc1cc(/C=N/Nc2cc(C)nc3ccc(C)cc23)ccc1O`, the Tm shift relative to glycine control is -6.31%.

For `COc1ccc(-c2ccc(CCC(=O)O)n2NC(=O)c2ccc(C(C)(C)C)cc2)cc1`, the Tm shift relative to glycine control was -1.21%.

On to `COc1ccc(NCc2nnc(SCc3ccccc3)n2-c2ccc(OC)cc2)cc1`, for which the Tm shift relative to glycine control is -0.87%.

On to `CCN1C(=O)[C@@H]2[C@@H](c3ccc(-c4cccc(Cl)c4)cc3)N3CCC[C@@]3(C(=O)OC)[C@@H]2C1=O`, for which the Tm shift relative to glycine control is -0.81%.

In the case of `CN(CCO)c1ccc(/C=N/Nc2nncc3ccccc23)cc1`, the Tm shift relative to glycine control is 3.23%.

On to `O=C(Nc1cccc(-c2nc3ccccc3[nH]2)c1)c1ccc(C(=O)Nc2cccc(-c3nc4ccccc4[nH]3)c2)cc1`, for which the Tm shift relative to glycine control is 27.9% (active).

Take `CCOC(=O)c1ccccc1NC(=O)CSc1nc2ccccc2c(=O)[nH]1`: the Tm shift relative to glycine control is -1.86%.

As for `N#CC1(Nc2ccc(-c3ccc(Cl)cc3)cc2)CCCC1`, the Tm shift relative to glycine control was 20.4% (active).

Turning to `CC(C)c1cc(C(=O)N/N=C/C(Br)=C/c2ccccc2)n[nH]1`, the Tm shift relative to glycine control is 6.56%.

Take `COc1cc2c(-c3ccc4c(c3)OCO4)c(-c3ccsc3)oc(=O)c2cc1OC`: the Tm shift relative to glycine control was 12.9% (active).

Regarding `CCOCCOC(=O)C1=C(C)N(C)C(=O)NC1c1ccccc1F` (stereo not given), the Tm shift relative to glycine control was -1.72%.

Turning to `Cc1ccc(S(=O)(=O)N(C)CC(=O)NCCc2c[nH]c3ccccc23)cc1`, the Tm shift relative to glycine control is 1.04%.

On to `Nc1ccc(Cl)c(S(=O)(=O)Nc2ccccc2Cl)c1`, for which the Tm shift relative to glycine control was -2.25%.

For `O=C(CN1CCc2ccccc2C1)Nc1cccc(S(=O)(=O)N2CCOCC2)c1`, the Tm shift relative to glycine control was 0.42%.

As for `COCC(C)NC(=O)c1ccc(-n2nc(C(F)(F)F)cc2-c2cccs2)cc1` (stereo not given), the Tm shift relative to glycine control was -0.17%.

For the compound `CCCCC/C=C/C1=CC(=O)C[C@H](c2ccc(Cl)cc2)C1`, the Tm shift relative to glycine control was -2.27%.

On to `O=C(NCCSc1ccccc1)c1ccco1`, for which the Tm shift relative to glycine control is 0.71%.

Turning to `O=C(COc1ccc(-n2cnnn2)cc1)Nc1ccccc1Cl`, the Tm shift relative to glycine control is -3.66%.

As to `C#CCO[C@@H]1C[C@H](n2cnc3c(=O)[nH]c(NC(=O)C(C)C)nc32)O[C@@H]1CO`, the Tm shift relative to glycine control was 0%.

Take `COc1cccc(OC)c1C(=O)OCC(=O)/C(C#N)=C(\C)N`: the Tm shift relative to glycine control is -2%.

Take `COc1ccc(/C=N/Nc2cc(N3CCOCC3)nc(C)n2)c(OC)c1`: the Tm shift relative to glycine control is -3.16%.

As to `CCOC(=O)C1CCN(Cc2nnc(-c3cccc(Br)c3)o2)CC1`, the Tm shift relative to glycine control was 222% (active).

As for `O=c1c2ccccc2ncn1/N=C/c1ccccc1`, the Tm shift relative to glycine control was -2.01%.

As for `O=C(COc1ccc(/C=N/NC(=O)c2ccc(O)cc2)cc1)Nc1ccc([N+](=O)[O-])cc1`, the Tm shift relative to glycine control was 7.26%.

On to `Cc1cc(-n2nc(C)cc2C)n2ncc(-c3ccccc3)c2n1`, for which the Tm shift relative to glycine control is 0.25%.

In the case of `CCCCNC(=O)c1onc(CSc2cccc(OC)c2)c1C(=O)O`, the Tm shift relative to glycine control is 3.23%.

For `CN(C)CCCn1c(SCc2ccc(Cl)cc2)nnc1-c1ccncc1`, the Tm shift relative to glycine control was -5.52%.

`COC(=O)c1cc(S(=O)(=O)N2CCN(c3cc(C)ccc3C)CC2)c[nH]1`: the Tm shift relative to glycine control is -17%.

For the compound `Cc1ccc(N/C(N)=N/c2nc(C(F)(F)F)cc(C(F)(F)F)n2)cc1`, the Tm shift relative to glycine control was -6.73%.

Consider `O=C(Nc1ccc2ccccc2c1)Nc1ccc2snnc2c1`, for which the Tm shift relative to glycine control is 157% (active).

For the compound `Cc1ccc(C(=O)NCC(=O)OCC(=O)Nc2cccc(S(=O)(=O)N3CCCC3)c2)cc1C`, the Tm shift relative to glycine control was -2.16%.

For the compound `CC(=O)Nc1ccc(Nc2cc(C)nc(Nc3ccc(NC(C)=O)cc3)n2)cc1`, the Tm shift relative to glycine control was -4.37%.

As for `CCOc1ccccc1Oc1cn[nH]c1-c1ccc(OC)cc1O`, the Tm shift relative to glycine control was -4.92%.

As for `O=C(Nc1sc2c(c1C(=O)O)CCC2)c1ccccc1F`, the Tm shift relative to glycine control is 1.58%.

`O=C(O)C(CCc1ccccn1)c1ccccc1` (stereo not given): the Tm shift relative to glycine control was 0.46%.

Turning to `CCOC(=O)CNc1nc2ccccc2n2c(C)nnc12`, the Tm shift relative to glycine control is -9.54%.

Take `COc1ccc(Oc2cn[nH]c2-c2ccc(OC)cc2O)cc1`: the Tm shift relative to glycine control is 17.8% (active).

Take `O=C1/C(=C\c2ccc([N+](=O)[O-])cc2)CS(=O)(=O)C/C1=C/c1ccc([N+](=O)[O-])cc1`: the Tm shift relative to glycine control was -9.77%.

`Cc1cc(=O)oc2c(C)c(OCC(=O)NCCc3ccc(S(N)(=O)=O)cc3)ccc12`: the Tm shift relative to glycine control was -1.05%.

As for `Cc1cc2[nH]ncc2cc1NC(=S)NC(=O)c1ccccc1`, the Tm shift relative to glycine control is -2.48%.

As to `CC1=C(C)C(=O)OC(C(C)C2CCC3C4CC=C5CC(OC6OC(COC7OC(CO)C(O)C(O)C7O)C(O)C(O)C6O)CC(O)C5(C)C4CCC23C)C1` (stereo not given), the Tm shift relative to glycine control was -4.54%.

Regarding `COc1ccc(OC)c(NC(=O)C2CCCN2S(=O)(=O)c2cccc3nsnc23)c1` (stereo not given), the Tm shift relative to glycine control was 13.4% (active).

With `CCOC(=O)C1=C(CC)Nc2ccccc2N=C1NC(=O)c1cccc(S(=O)(=O)N2CCCC2)c1`, the Tm shift relative to glycine control was 0%.

Consider `O=C(O)c1cc(S(=O)(=O)N2CCCCCC2)c(Cl)cc1Cl`, for which the Tm shift relative to glycine control is 0.9%.

`COc1ccc(NC(=O)CCCC2CCCCC2)c(OC)c1`: the Tm shift relative to glycine control is 2.43%.

As to `CCc1nonc1NC(=O)c1oc2ccc(Cl)cc2c1C`, the Tm shift relative to glycine control is -0.44%.

Consider `O=C(CCn1nnc2ccccc2c1=O)N[C@@H](Cc1c[nH]c2ccccc12)C(=O)O`, for which the Tm shift relative to glycine control was -1.09%.

Consider `COc1cc(C#Cc2ccc3cc(CCCO)oc(=O)c3c2)cc(OC)c1`, for which the Tm shift relative to glycine control is -0.81%.

`O=C(NCc1ccccc1Cl)C1CCN(S(=O)(=O)c2cccc3nonc23)CC1`: the Tm shift relative to glycine control was 2.6%.

For `COc1cc(NS(=O)(=O)c2ccc(NC(=S)NC(=O)c3ccccc3)cc2)nc(OC)n1`, the Tm shift relative to glycine control is -2.53%.

In the case of `CCOC(=O)CN(C)S(=O)(=O)c1ccc(-c2cc(C(=O)OC)sc2C(F)(F)F)cc1`, the Tm shift relative to glycine control is -0.21%.

As to `Cn1cc(/C=C/C(=O)N2CCCC(C(=O)c3ccc(C(F)(F)F)cc3)C2)cn1` (stereo not given), the Tm shift relative to glycine control is 1.32%.

As to `CCOC(=O)C(=Cc1ccccc1OC)C(=O)OCC`, the Tm shift relative to glycine control was 0.09%.

On to `O=C(NCCS(=O)(=O)N1CCN(c2ccccc2F)CC1)c1ccc(Br)o1`, for which the Tm shift relative to glycine control was 121% (active).

As for `COc1ccc(/C=C/C(=O)c2ccc(NS(=O)(=O)c3ccc(C)cc3)cc2)cc1O`, the Tm shift relative to glycine control was 24.6% (active).

Take `c1ccc(-c2c[nH]c(-c3ccccc3)c2)cc1`: the Tm shift relative to glycine control was 17.4% (active).
